Data on five compounds can be found in PubChem BioAssay (NCI).

Structures are written as SMILES. Values joined by “and” are separate entries in the source; they are usually repeats but may differ in a detail not shown here. Equal values may be shown once. This is part of a sample that, as a whole, favours compounds with a hit. Of some 83,000 tested, about 20% had one in any assay.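 Interpretation: 100, growth as untreated; towards 0, rising growth inhibition; 0, no net growth; 0 to -100, cell death. Compounds scoring below 10 were considered active.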 Active and inactive are the calls of the source.

In the test the test system is MDA-MB-468 breast. Put plainly: NCI-60 one-dose screen, 48 h (100 = growth as untreated, 0 = no growth, -100 = all killed). The conditions noted are these: 10 µM unless noted.
As for `COc1cccc2c1cc([N+](=O)[O-])c1c(C(=O)O)cc3c(c12)OCO3`, the growth was -46.6% (active) and 100% (inactive). The figure for `CC(C)(N)Cc1ccccc1` is 114% (inactive).

Regarding `Cc1cc(NC(=O)NCc2ccc(N3C(N)=NC(N)=NC3(C)C)cc2)ccc1S(=O)(=O)F`, the growth was 63.3% (inactive). Then `Nc1cc2nc3ccccc3nc2cc1N`, with -11.9% (active).

Regarding `CC12CCC3C(CC=C4CC(O)CCC43C)C1C/C(=C\N1CCOCC1)C2=O` (stereo not given), the growth was 106% (inactive).
